Assay outcomes: PubChem, National Center for Advancing Translational Sciences (NCATS)
DT40 TDP1 no CPT = qHTS for Inhibitors of human tyrosyl-DNA phosphodiesterase 1 (TDP1): qHTS in cells in absence of CPT | DT40 Tdp1-/- hTDP1 cells, no CPT, ATP luminescence, 48 h | Potency, µM (titrated, usually from 46.2 µM), for the others: top-dose activity change, negative = growth inhibition, most hits filed as inhibitors | 420,000 compounds, 15% hits; further: potency means the concentration at half of the fitted maximal effect; nearly all actives have a fitted effect of over 55% in size
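Readout: luminescence from CellTiter-Glo after 30 min in the dark at RT. Cells: DT40 Tdp1-/- with stable hTDP1, 400/well. Exposure: compounds alone, ≥48 hr, 37 °C.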
HT1080 IDH1KD tx = qHTS for induction of synthetic lethality in tumor cells producing 2HG: qHTS for the HT-1080-IDH1KD cell line; HT-1080 IDH1 knockdown viability, ATP luminescence, 48 h; Potency, µM (titrated, usually from 46.1 µM), for inactives: top-dose activity, negative = toxicity, most hits filed as cytotoxic; 360,000 compounds, 2% hits; AID 686971, 2013;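 further: potency means the concentration at half of the fitted maximal effect; 0% = DMSO wells and -100% = cell-free medium wells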
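Viability of IDH1-knockdown HT-1080 fibrosarcoma cells was assessed by CellTiter-Glo after 48 h at 37 °C with titrated compound; concentration-effect curves were classified by fit quality and response size.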
DT40 TDP1 CPT = qHTS for Inhibitors of human tyrosyl-DNA phosphodiesterase 1 (TDP1): qHTS in cells in presence of CPT; chicken DT40 Tdp1-/-;hTDP1 cells + 20 nM CPT, ATP luminescence, 48 h; Potency, µM (highest dose often 46.2 µM), for the others: top-dose activity change, negative = growth inhibition, hits mostly inhibitors; 420,000 compounds, 12% hits; AID 686979, 2013; further: potency means the concentration at half of the fitted maximal effect; nearly all actives have a fitted effect of over 55% in size
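Chicken DT40 Tdp1-/- cells complemented with human TDP1, 400 cells/well, exposed to compounds plus 20 nM camptothecin for at least 48 h at 37 C; viability read as ATP content by CellTiter-Glo luminescence.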
HT1080NT lethal = qHTS for induction of synthetic lethality in tumor cells producing 2HG: qHTS for the HT-1080-NT fibrosarcoma cell line | Potency, µM (top dose mostly 46.1 µM), without a hit: at the highest dose activity, negative = less viability, usual class: cytotoxic | 360,000 compounds, 1.6% hits | HT-1080-NT fibrosarcoma viability, CellTiter-Glo ATP luminescence, 48 h;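 further: NT is the 2HG producing partner of a matched IDH1 knockdown line; potency means the concentration at half of the fitted maximal effect; 0% = DMSO-treated cells and -100% = media-only wells without cells; nearly all actives have a fitted effect of over 55% in size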
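Viability of the 2HG-overproducing fibrosarcoma line after 48 hours of compound exposure at 37 degrees C was determined by luminescence with CellTiter-Glo, and concentration-effect curves were then fitted and categorized.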
ELG1 DNA repair = qHTS screen for small molecules that inhibit ELG1-dependent DNA repair in human embryonic kidney (HEK293T) cells expressing luciferase-tagged ELG1; 330,000 compounds, 2.3% hits; HEK293T ELG1-luciferase reporter, luminescence, 16 h; DNA damage induced by 5-fluorouridine; Potency, µM (top dose mostly 46.1 µM), for the others: at the top dose activity change, negative = inhibition, usual class: inhibitors; further: potency means the concentration at half of the fitted maximal effect; nearly all actives have a fitted effect of over 55% in size
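Overnight (16 hr) co-exposure of 2,000 cells/well to 5-fluorouridine and compound at 37 °C preceded detection. Luciferase was quantified via ONE-Glo luminescence; loss of signal denotes inhibition.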
IL-1B inflam inh = qHTS for Inhibitors of Inflammasome Signaling: IL-1-beta AlphaLISA Primary Screen. THP-1 LPS/ATP IL-1B secretion, AlphaLISA, 16 h; active compounds read low. activity change, % at 57.5 µM. 360,000 compounds, 4.7% hits. AID 743279, 2014; in the data active means activity change below about -50%; inconclusive means mostly about -30% to -49%
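THP-1 cells pretreated 1 hr with compounds (up to 57.5 uM final), then stimulated with LPS (250 ng/mL final) plus ATP (1.25 mM final); secreted IL-1B measured by AlphaLISA after 16 hr, decreased signal indicating inhibition.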
* hit, by the source's call; ? = inconclusive; · = no result given. An excerpt weighted towards active compounds, which were near 19% of everything screened. Unless noted, the call rests on the fitted dose curve; in most records, active means well fitted curve in the direction sought with a large enough effect; inconclusive means small, poorly fitted or top-dose-only effect, or another doubt; inactive means no such curve, though single readings can be large; an effect the other way counts as inactive or inconclusive. Unless noted, on the % scale 0 is the no-effect control and ±100 the full control effect.

SMILES	DT40 TDP1 no CPT	HT1080 IDH1KD tx	DT40 TDP1 CPT	HT1080NT lethal	ELG1 DNA repair	IL-1B inflam inh
CCOc1cccc2sc(=NC(=O)CCS(=O)(=O)c3ccc(F)cc3)n(C)c12	16.4µM*	-4.3%	?	-1.2%	?	-23.6
O=C1OC(c2ccccc2)(c2ccc3cc(O)ccc3c2)c2ccccc21 (stereo unspecified)	?	25.9µM*	20.6µM*	13µM*	·	?
COc1cc(NC(=O)c2ccc3c(c2)OCCO3)ccc1NC(=O)c1ccccc1Cl	-25.9%	-18.6%	?	-25.7%	-0.8%	-53.3*
O=C(Nc1cccc(C(=O)OCc2cc(=O)n3ccsc3n2)c1)c1ccc(F)cc1	-16.6%	·	-24.0%	·	·	·
CC(=O)N1C(=O)C(=C2C=C(C)OC(C)=C2)c2ccccc21	?	9.8%	?	13.9%	2.2%	-6.5
N#C/C(=C\C=C\c1ccccc1[N+](=O)[O-])C(=O)NC1CCCCC1	9.2µM*	5.2%	9.2µM*	4.4%	?	-104.0*
Cc1ccccc1OCC(=O)Nc1ccc(Cc2ccncc2)cc1	?	-17.8%	?	-17.6%	?	-76.7*
O=S(=O)(O)c1cc(I)c(O)c2ncccc12	21.1µM*	·	21.1µM*	·	·	·
CCS(=O)(=O)NCCCc1ccccc1	?	4.4%	20.6µM*	9.2%	0.0%	-6.1
Cc1ccc2oc(=O)c3cc(C(=O)Nc4ccccc4C(N)=O)sc3c2c1	2.4%	·	7.6%	·	·	·
O=[N+]([O-])/C(C(=C(Cl)Cl)N1CCN(Cc2ccccc2)CC1)=C1\NCCN1Cc1ccc(Cl)nc1	14.6µM*	-6.4%	?	-11.5%	4.5%	?
Brc1cccc(-c2cnco2)c1	1.5%	0.8%	-5.5%	0.4%	10.7%	-10.8
COc1cccc(CC(=O)Nc2nc(C)cs2)c1	-11.8%	-2.4%	-22.5%	?	14.8%	10.5
Cc1ccccc1OCC(=O)Nc1ccc2[nH]c(=O)sc2c1	16.4µM*	·	?	·	·	·
COc1ccc(NC(=O)c2[nH]nc3c2CSc2ccccc2-3)c(OC)c1	-28.0%	·	-13.2%	·	·	·
CC(C)Oc1ccc(C(=O)N2CCC(c3nc4ccccc4o3)CC2)cc1	18.4µM*	·	?	·	·	·
CCCC1C(=O)N(c2ccccc2)C1c1ccccc1 (stereo unspecified)	-16.0%	2.1%	1.4%	-1.7%	8.9%	-11.5
CC1=N/C(=C\c2ccc([N+](=O)[O-])cc2)C(=O)N1c1ccc(Cl)cc1	?	0.0%	?	-20.5%	-5.5%	-7.2
Cc1ccc(-n2c(SCC(N)=O)nnc2-c2cccnc2)c(C)c1	-12.6%	-0.5%	-8.2%	-3.6%	-1.3%	-14.7
COc1ccc(CN(C)CC2CCCN(CCc3ccccc3C)C2)cc1O (stereo unspecified)	?	?	-22.5%	?	-7.5%	-52.4*
Cc1onc(-c2c(F)cccc2Cl)c1C(=O)Nc1cc2cc([N+](=O)[O-])ccc2oc1=O	2.3%	-2.2%	-16.5%	-7.6%	·	0.0
COc1ccc(C(=O)C2CCCN(C(=O)c3ccccc3C(C)=O)C2)cc1F (stereo unspecified)	?	-2.5%	?	0.2%	0.0%	76.6
C=CCN1CCN(C(=O)c2cc3c(s2)CCC(CC)C3)CC1 (stereo unspecified)	16.4µM*	-0.3%	?	9.7%	11.0%	-14.2
Cn1c(NCCc2ccncc2)nc2cc(-c3ccsc3)sc2c1=O	13µM*	-28.4%	20.6µM*	?	·	0.3
NS(=O)(=O)c1cccc(NC(=O)COC(=O)CC2CC3CCC2C3)c1 (stereo unspecified)	1.1%	-9.5%	-26.7%	-5.2%	0.0%	-1.3
SMILES	DT40 TDP1 no CPT	HT1080 IDH1KD tx	DT40 TDP1 CPT	HT1080NT lethal	ELG1 DNA repair	IL-1B inflam inh
O=C(Nc1ccc(N2CCN(C(=O)c3ccccc3)CC2)cc1)c1cc2ccccc2o1	5.17µM*	?	6.51µM*	-21.2%	9.2µM*	-97.0*
COc1ccc(OCC(=O)OCC(=O)c2ccc(OC)c(F)c2)cc1	2.1%	12.2%	3.0%	8.6%	?	-14.6
Cc1csc2ncnc(N3CCN(S(=O)(=O)c4cccc(C(F)(F)F)c4)CC3)c12	3.66µM*	-16.7%	9.2µM*	-12.3%	?	0.0
C[C@@H](c1ccccc1)N1C[C@H](COCc2ccccc2)Oc2cc(N3CCC[C@H]3CO)ccc2S1(=O)=O	?	-14.5%	?	-13.9%	·	-11.8
COc1cccc(NC(=O)/C=C/c2ccco2)c1	?	-15.6%	-22.6%	-14.0%	?	?
O=C(c1ccco1)N1CCN(C(c2coc3ccc(Cl)cc3c2=O)c2nnnn2C2CCCC2)CC1 (stereo unspecified)	?	11.8%	?	6.7%	·	-14.3
CNC(=S)N/N=C/c1cccc(OCc2ccccc2F)c1	23.1µM*	-15.4%	?	?	?	-5.5
CN(CCC1CCCCO1)C(=O)CCc1nnc(C2CCCCC2)o1 (stereo unspecified)	-18.5%	-0.8%	-1.2%	14.7%	?	3.1
COc1cc(=O)n2c(c1C(=O)NCc1nccs1)CCN(Cc1ccccc1F)CC2	-14.5%	·	-2.6%	·	·	·
O=C(CCSCc1cccc(Cl)c1)NCc1ccccc1Cl	25.9µM*	·	?	·	·	·
O=C(/C=C/c1cn(CC(O)CN2CCCCCC2)c2ccccc12)c1ccc(Br)cc1 (stereo unspecified)	13µM*	·	16.4µM*	·	·	·
O=C(OCC(=O)N1CCC(Cc2ccccc2)CC1)c1cccnc1Cl	-8.0%	0.0%	-27.1%	3.3%	-11.3%	-10.3
O=C(N/N=C\c1ccccc1O)c1ccccc1O	0.531µM*	·	0.531µM*	·	·	·
N#C/C(=C(/O)c1ccc([N+](=O)[O-])cc1)c1nc2ccccc2[nH]1	?	-5.0%	-8.8%	-3.9%	-1.8%	-6.3
CCO[C@H]1OC(C(=O)N2CCN(C)CC2)=C[C@@H](c2ccc3c(c2)OCO3)[C@@H]1CCCO	0.3%	-1.8%	-14.0%	-3.3%	8.6%	5.7
